Here are results for 40 compounds from PubChem BioAssay (EPA / NIEHS).

Active and inactive are the calls of the source. Rule for the calls: active = hit-call score of the fitted dose curve at least 0.9, where 1 is the maximum; inactive = score below 0.9.

This assay in a line: ATG_M_06_CIS: Attagene CIS-FACTORIAL HepG2 Assay for M06 Transcription Factor (Internal Marker) (AID 2282950). The following applies: HepG2 Attagene CIS-FACTORIAL M06 internal marker reporter; actives raise or lower the signal. As for the experimental part: ATG_CIS is a cell-based, multiplexed-readout assay that uses HepG2, a human liver cell line, with measurements taken at 24 hours after chemical dosing in a 24-well plate.ATG_M_06_CIS is one of 52 assay component(s) measured or calculated from the ATG_CIS assay. It is designed to make measurements of mRNA induction, a form of inducible reporter, as detected with fluorescence intensity signals by Reverse transcription polymerase chain reaction (RT-PCR) and Capillary electrophoresis technology.Data from the assay component ATG_M_06_CIS was analyzed into 1 assay endpoint. This assay endpoint, ATG_M_06_CIS, was analyzed with bidirectional fitting relative to DMSO as the negative control and baseline of activity. Using a type of inducible reporter, measures of mRNA for gain or loss-of-signal activity can be used to understand the background control at the transcription factor-level as they relate to the gene . Furthermore, this assay endpoint can be referred to as a secondary readout, because this assay has produced multiple assay endpoints where this one serves a background control function. To generalize the intended target to other relatable targets, this assay endpoint is annotated to the background measurement intended target family, where the subfamily is internal marker.
Human liver HepG2 cells are transiently transfected with multiple reporter transcription units (MRTUs) in 6-well plates using FuGene 6 reagent (Roche; 3 ml FuGene/1 mg DNA). The MRTU constructs are regulated by a cis-regulating element (promoter). […] A major difference between the CIS and TRANS system is that in CIS activities of endogenous TFs are measured, whereas the TRANS assay evaluates changes in activities of exogenous, chimeric NR-Gal4 proteins. […] At the end of 24 hour incubation, total RNA was isolated using TriZol reagent (Invitrogen). The isolated RNA is then reverse-transcribed using oligo(dT) primer and Mo-MLV reverse transcriptase (Invitrogen) with DNAse I (Ambion) treatment for 30 min. The one-tenth of the produced cDNA was amplified by PCR using Taq DNA polymerase (Invitrogen) and two reporter sequence-specific primers. The PCR products were fluorescently labeled by primer extension with 6-arboxyfluorescein (6-FAM) 5'-labeled reporter sequence-specific primer (2 min at 95 C, 20 s at 68 C and 10 min at 72 C) and these products were digested with 5U of HpaI (New England Biolabs) for 2h at 37 C. The fragments were purified using Qiaquick PCR columns (Qiagen), analyzed on an ABI 3130xL genetic analyzer (Applied Biosystems) with peak positions identified by using a set of X-rhodamine (ROX)-labeled MapMarker1000 molecular weight standards (BioVentures). The raw capillary electrophoresis data was processed using Attagraph software (Attagene).
In the case of `CCCCCCCOC(=O)c1ccccc1C(=O)OCCCCCCC`, the outcome was inactive.

For the compound `O=C(O)C(F)(OC(F)(F)C(F)(OC(F)(F)C(F)(F)C(F)(F)F)C(F)(F)F)C(F)(F)F` (stereo not given), the outcome was inactive. For `Oc1ccc(Nc2ccccc2)cc1`, the compound was called inactive. As for `FC1CC(F)(F)C(F)(F)C1(F)F` (stereo not given), the entry is “inactive”; as for `O=C(O)C(F)(F)C(F)(F)F`, “inactive”. As for `C=CC(F)(F)C(F)(F)C(F)(F)C(F)(F)C(F)(F)C(F)(F)C(F)(F)C(F)(F)F`, the entry is “inactive”. In the case of `CC(C)=CCCC(C)CCOC(=O)C(C)C` (stereo not given), the outcome was inactive. Consider `Nc1ccc([N+](=O)[O-])cc1O`, for which the outcome was inactive. Regarding `OCCCC(F)(F)C(F)(F)C(F)(F)C(F)(F)C(F)(F)C(F)(F)C(F)(F)F`, the outcome was inactive. Consider `O=C(O)C(F)(F)C(F)(F)OC(F)(F)F`, for which the compound was classed as inactive. As for `O=C(O)C(F)(F)C(F)(F)C(F)(F)C(F)(F)C(F)(F)C(F)(F)C(F)(F)C(F)(F)C(F)(F)C(F)(F)C(F)(F)C(F)(F)F`, the result was inactive.

Regarding `O=C(O)C(F)(F)C(F)(F)C(F)F`, the compound was classed as inactive. As to `C#C[C@]1(O)CC[C@H]2[C@@H]3CCc4cc(OC)ccc4[C@H]3CC[C@@]21C`, the outcome was inactive. `FC(F)(Br)C(F)(F)C(F)(F)C(F)(F)C(F)(F)C(F)(F)Br`: the outcome was inactive.

Turning to `CC(C)OC(=O)c1ccccc1C(=O)OC(C)C`, the compound was called inactive. For the compound `COC(=O)C1CCC(C(=O)OC)CC1` (stereo not given), the result was inactive. As for `FC(F)(F)C(F)(F)C(F)(F)C(F)(F)C(F)(F)C(F)(F)CC1CO1` (stereo not given), the entry is “inactive”; as for `CCO[Si](CCC(F)(F)C(F)(F)C(F)(F)C(F)(F)C(F)(F)C(F)(F)F)(OCC)OCC`, “inactive”; as for `O=C(CC(=O)C(F)(F)C(F)(F)F)C(F)(F)F`, “inactive”. In the case of `FC(F)(F)C(F)(F)C(F)(F)C(F)(F)CCI`, the compound was classed as inactive.

Turning to `O=S(=O)(OCCOC(F)(F)F)C(F)(F)F`, the compound was called inactive.

`O[Si](c1ccccc1)(c1ccccc1)c1ccccc1`: the compound was called inactive. Take `C=C(C)C(=O)OCCC(F)(F)C(F)(F)C(F)(F)C(F)(F)C(F)(C(F)(F)F)C(F)(F)F`: the result was inactive. `COC(=O)CCC(F)(F)C(F)(F)C(F)(F)C(F)(F)F`: the compound was called inactive. Regarding `O=S(=O)(O)C(F)(F)C(F)(F)C(F)(F)C(F)(F)C(F)(F)C(F)(F)C(F)(F)F`, the outcome was inactive. Turning to `FC(F)(F)C(F)(F)C(F)(F)C(F)(F)C(F)(F)C(F)(F)C(F)(F)C(F)(F)F`, the compound was called inactive. In the case of `FC(F)(F)C(F)(F)CNCC(F)(F)C(F)(F)F`, the outcome was inactive. As for `CNC(=S)NC`, the entry is “inactive”; as for `C1COCCN1`, “inactive”. As to `C=C(C)C(=O)OCC(F)(F)C(F)(F)C(F)(F)F`, the call was inactive. As for `Nc1ccc(Oc2cccc(Oc3ccc(N)cc3)c2)cc1`, the call was inactive. For `OCC(F)(F)C(F)(F)C(F)(F)C(F)F`, the compound was classed as inactive.

Turning to `OCC(F)(F)C(F)(F)C(F)(F)C(F)(F)C(F)(F)C(F)(F)F`, the compound was called inactive. For `Cc1cc(C)cc(O)c1`, the outcome was inactive.

On to `OCC(F)(F)C(F)(F)C(F)(F)F`, for which the compound was called inactive. On to `FC(F)(F)C(F)(F)C(F)(F)CI`, for which the compound was called inactive. As to `CCc1c(Br)c(Br)c(Br)c(Br)c1Br`, the compound was classed as inactive. As for `CC(CCl)OP(=O)(OC(C)CCl)OC(C)CCl` (stereo not given), the entry is “inactive”; as for `Nc1ccc(S(=O)(=O)Nc2nccs2)cc1`, “inactive”; as for `CO[Si](OC)(c1ccccc1)c1ccccc1`, “inactive”.
